# Screens from PubChem BioAssay.
# D1 PAM: potentiators of human D1 dopamine receptor. P21728. HEK293 TREx D1 cells, calcium flux, dopamine EC20 potentiation. potentiation, % at 10 µM. 360,000 compounds, 0.036% hits; in the data active = potentiation above about 30%
# D1 ag: human D1 receptor agonism; P21728; 360,000 compounds, 1% hits; activation, % at 2 µM; HEK293 T-REx D1 cells, calcium flux, agonist mode
#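 Inducible HEK293 T-REx D1 cells, force-coupled to calcium signalling, were plated at 4000 cells/well with tetracycline and held overnight at 30 C. After no-wash calcium dye loading, compound-evoked calcium rise over 180 s flagged agonists.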
# TRHR ag: agonists of human TRH receptor; activation, % at 2 µM; P34981; 360,000 compounds, 0.18% hits; TRHR cells, calcium flux fluo-8, FDSS agonist mode
# Target sequence (P34981 whole entry, looked up): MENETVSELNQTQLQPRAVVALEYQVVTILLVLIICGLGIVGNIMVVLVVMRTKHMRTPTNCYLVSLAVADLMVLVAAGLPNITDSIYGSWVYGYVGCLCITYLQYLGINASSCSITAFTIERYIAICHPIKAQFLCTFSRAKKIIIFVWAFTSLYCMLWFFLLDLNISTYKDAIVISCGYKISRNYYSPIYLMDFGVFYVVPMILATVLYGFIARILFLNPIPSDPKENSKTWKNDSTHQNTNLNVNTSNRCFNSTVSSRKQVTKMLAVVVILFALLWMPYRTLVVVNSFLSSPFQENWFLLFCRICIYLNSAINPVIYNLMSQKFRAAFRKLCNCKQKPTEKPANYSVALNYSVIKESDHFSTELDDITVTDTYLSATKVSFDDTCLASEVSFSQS
#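 Read-out: compound-evoked intracellular calcium rise in TRHR cells, fluo-8 dye, kinetic FDSS fluorescence at 1 s/cycle following a 10-cycle baseline. Cells cultured overnight before dye loading (30 min–1.5 h, RT).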
# D1 antag: antagonists of human D1 dopamine receptor; HEK293 TREx D1 cells, calcium flux, dopamine EC80; hits give low values; 360,000 compounds, 3.2% hits; AID 504652; P21728; activity change, negative = inhibition, % at 10 µM; in the data active = activity change below about -30%
#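 Cells carrying a force-coupled, tetracycline-inducible human D1 receptor report calcium flux. Each well gets a 10 s baseline, compound with 180 s monitoring, then an EC80 dopamine stimulus with a second 180 s kinetic read.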
# TRHR enhancer: allosterically enhances the human TRH receptor; 360,000 compounds, 0.66% hits; enhancement, % at 2 µM; P34981; TRHR cells, fluo-8 calcium fluorescence, EC20 TRH enhancement; AID 493056; in the data active = enhancement above about 30%
#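 TRHR-expressing cells loaded with fluo-8 calcium dye were read kinetically (ex 480/em 530) during compound addition, then stimulated with an EC20 of TRH (10 nM final). Enhancement of the Gq-mediated intracellular calcium response was scored.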
# Numbers stand for hits; i = inactive; nt = no result shown; ! = a repeat was not active. Only some compounds are listed: those with a hit (about 4.6% of all), similar ones and a draw of the others. Cut-off read from the data, not from the text of the source, unless noted: active = activation above about 30%; inactive = the rest.
SMILES,D1 PAM,D1 ag,TRHR ag,D1 antag,TRHR enhancer
O=C(NCc1ccccc1Cl)c1nnc(CS(=O)(=O)c2ccccc2)o1,i,i,i,i,31
CCOC(=O)c1sc(NC(=O)c2cccc(S(=O)(=O)N3CCc4ccccc43)c2)c(C#N)c1C,i,i,i,-32,i
O=C(NCCc1ccccc1F)C1CCCN1S(=O)(=O)c1ccc2ccccc2c1 (stereo unspecified),i,41,i,-53,i
Cc1cccc(C(=O)N(Cc2ccc(C)o2)C2CCS(=O)(=O)C2)c1 (stereo unspecified),i,i,i,i,i
C[C@H]1O[C@H](O[C@H]2[C@H](O[C@@H]3CC[C@@]4(C)C(CC[C@]5(C)C4CC=C4[C@@H]6CC(C)(C)CC[C@]6(C(=O)O[C@@H]6O[C@H](CO)[C@@H](O)[C@H](O)[C@H]6O)CC[C@]45C)C3(C)C)O[C@H](C(=O)O)[C@@H](O)[C@@H]2O)[C@@H](O)[C@@H](O)[C@@H]1O (stereo partly specified),i,i,i,i,i
O=C(Nc1ccc(Cl)cc1)NC1CCCCC1Cc1ccco1 (stereo unspecified),i,i,i,-34,i
CCCCCCCCCCC[N+](C)(C)CC/C=C1/c2ccccc2Sc2ccc(Cl)cc21,i,48,i,i,i
CCc1c(C(=O)N2CCCN(C)CC2)csc1C,i,i,i,-31,i
COc1ccc(S(=O)(=O)c2nnn(-c3ccc(C(C)C)cc3)c2C)cc1,i,i,i,i,i
CCn1c(COc2ccccc2C)nc2ccccc21,i,i,i,i,i
CCNc1nc(Oc2ccc(C(=O)OC)cc2)nc(N(C)C)n1,i,i,i,-31,i
Fc1ccc(C(CCNCc2ccccn2)c2ccc(Cl)cc2)cc1 (stereo unspecified),i,67,i,i,i
CC(C)N1CCc2c(sc(NC(=O)c3ccc(C(=O)c4ccccc4)cc3)c2C(N)=O)C1,i,i,i,i,i
CC(=O)Nc1cccc(NC(=O)c2ccc(COc3ccccc3)cc2)c1,nt,36.1,i,i,i
O=C(CCCn1c(=O)c2cccn2c2ccccc21)Nc1cccc(Cl)c1,i,i,i,-32,i
CCn1c(=N)c(C(=O)NC2CCCC2)cc2c(=O)n3cc(C)ccc3nc21,i,i,i,i,i
N#Cc1c(-n2ncnc2-c2ccccc2Cl)sc2c1CCCCC2,i,i,i,-35,i
C=CCn1cccc(C(=O)Nc2ccc(OC)cc2)c1=O,i,i,i,i,i
Cc1ccc(CCNC(=O)C2CC(=O)N(C3CCCCC3)C2)cc1 (stereo unspecified),i,i,i,i,i
CCOc1ccccc1NC(=O)CSc1nnc(-c2cnccn2)n1CC,i,i,i,i,i
O=C(CSc1ccccc1F)OCC(=O)N1CCN(C(=O)c2ccco2)CC1,i,i,i,i,i
COC(=O)c1sccc1NC(=O)/C=C\c1ccc(Cl)cc1Cl,i,i,i,i,i
Cc1cc(/C=N/NC(=O)COc2cccc3cccnc23)c(C)n1-c1ccc(O)cc1,i,i,i,i,i
CC1CC(=O)NN=C1c1ccc(NCCO)c([N+](=O)[O-])c1 (stereo unspecified),i,i,i,i,i
COc1cccc(C(=O)Nc2nc3c(s2)CN(C)CC3)c1,i,99,i,i,i
SMILES,D1 PAM,D1 ag,TRHR ag,D1 antag,TRHR enhancer
S=c1[nH]nc(Nc2cccc3ccccc23)s1,i,i,i,-32.6,i
Cc1ccc(CNC(=O)c2c(-c3ccc(Br)cc3)noc2C)o1,i,i,i,i,i
O=C(C1CCC1)N1CCc2cc(S(=O)(=O)NCCN3CCN(c4ccccc4F)CC3)ccc21,i,i,i,-39,i
Cc1ccccc1NC1=C/C(=N\S(=O)(=O)c2cccs2)c2ccccc2C1=O,i,i,i,i,i
COc1ccc(CCNC(=O)Cc2cc(=O)[nH]c(=O)[nH]2)cc1OC,nt,i,i,i,i
Cc1ccc(Nc2nc3ccccc3n3cnnc23)cc1C,i,i,i,i,i
CCOCCn1c(=NC(=O)c2ccc3c(c2)OCCO3)sc2cc(OCC)ccc21,i,i,i,-30.8,i
Cc1ccc(C(=O)Nc2cccc(O)c2)cc1S(=O)(=O)N1CCCCCC1,i,i,i,-33!,i
CC(C)CC(=O)NC(=S)Nc1ccc(NC(=O)c2ccco2)cc1,i,i,i,-36,i
O=C(NCc1ccco1)/C(=C\c1ccccc1)NC(=O)c1ccccc1,nt,i,i,i,i
Cc1cc(C)nc(OC(=O)c2ccc(Cl)cc2Cl)n1,i,i,i,i,i
CCOc1cc(C(=O)NCc2ccc3c(c2)CCN3C(=O)c2ccc(F)cc2)cc(OCC)c1OCC,i,i,i,i,i
CCC(=O)N1CCc2cc(CNC(=O)Nc3cc(Cl)ccc3C(=O)OC)ccc21,i,i,i,i,i
Cc1ncc(CN2CCCC(C(=O)Nc3ccc(-c4cccc(F)c4)cc3)C2)n1C (stereo unspecified),i,i,i,-32,i
Nc1nc(-c2cccs2)c(CC(=O)O)s1,i,i,i,-38,i
O=C(Nc1ccccc1)N(Cc1cccc(Cl)c1)c1ccccn1,i,i,i,i,i
COc1ccc(S(=O)(=O)N2CCN(c3cccc(C)c3C)CC2)cc1,i,i,i,i,i
CCN(CC)C(=O)C(C(=O)c1cccc([N+](=O)[O-])c1)n1cc(Cl)ccc1=O (stereo unspecified),i,i,i,-36.8,i
CC(=O)c1cccc(NC(=O)CCCSc2ccccc2)c1,nt,i,i,-39,i
Cc1ccc(-c2cc(C(=O)Nc3cccnc3)c3ccccc3n2)s1,i,i,i,i,i
Cc1ccc(NC(=O)c2ccc(C)c(S(=O)(=O)N3CCCCCC3)c2)cc1,i,i,i,i,i
CC(=O)c1c(C)n(C)c2ccc(OC(=O)c3ccc([N+](=O)[O-])cc3)cc12,i,i,i,i,40
Cc1ccc(SCCN)cc1C,i,i,i,i,i
Cc1onc(-c2c(Cl)cccc2Cl)c1C(=O)NNc1ccccc1,i,i,i,i,i
O=S1(=O)N=C(N2CCN(c3ccc(F)cc3)CC2)c2ccccc21,i,i,i,i,i
SMILES,D1 PAM,D1 ag,TRHR ag,D1 antag,TRHR enhancer
COc1ccc(-n2nc([N+](=O)[O-])c(=NCCc3cccc(C)c3)n2O)cc1,i,i,i,-35,i
Cn1cc(/C=N/n2cnc3scc(-c4ccccc4)c3c2=O)c2ccccc21,i,i,i,-44,i
CCC(C(=O)NCCc1c[nH]c2cc(OC)ccc12)c1ccccc1 (stereo unspecified),i,i,i,-80,i
CC1(C)CC(=O)c2sc(NS(=O)(=O)c3ccccc3)nc2C1,i,i,i,-37.5,i
O=C(Nc1cccc2ccccc12)C1CCCC1,i,i,i,i,i
COc1ccccc1OCCSc1nc2ccccc2c(=O)[nH]1,i,i,i,-41.2,i
N#CC1=C(S)N(c2ccccc2)C(c2ccc(-c3ccc(Cl)c(Cl)c3)o2)NC1=O (stereo unspecified),i,63,i,i,i
CCc1ccc(-c2cc(C(=O)O)c3ccccc3n2)s1,i,i,i,i,i
